# Hit rate of the full screen: of about 52,000 compounds, about 4,300 (8.3%) were called active. Rule as the data show it: active = survival mostly below about 52% (no sharp cut-off); inactive = mostly above about 56%. Shown is part of a subset that was picked to be rich in actives.
# System: DeltatarO mutant
# Assay: growth inhibition of S. aureus wild type versus tarO mutant, primary screen, teichoic acid synthesis inhibitors, RN4220, OD600 (AID 463173)
# Details: OD600, 18 h, hits give low values, screened at 18.75 µg/mL (by protocol)
row,SMILES,survival
1,Cc1ccc(CNC(=O)CN(c2ccc(C)cc2)S(=O)(=O)c2c(C)nn(C)c2C)cc1,73% (inactive)
2,CCc1ccc(C(=O)c2cn(CC(=O)NCc3ccc(C)cc3)c3nc(C)ccc3c2=O)cc1,98% (inactive)
3,Cc1nn(-c2ccccc2)c2sc(C(=O)N3CCOCC3)cc12,89% (inactive)
4,CCCn1c(CNC(=O)c2ccc(F)cc2)nc2ccccc21,76% (inactive)
5,COc1ccccc1OC(C)C(=O)Nc1ccc(-c2nc3ccccc3s2)cc1 (stereo not drawn),64% (inactive)
6,Clc1ccc(CCNc2ncnc3c2c(-c2ccccc2)cn3-c2ccccc2)cc1,94% (inactive)
7,Cc1ccc(NC(=O)C2Cc3ccccc3N2C(=O)c2ccccc2)cc1Cl (stereo not drawn),78% (inactive)
8,CC(=O)N1CCN(c2ccc(NC(=O)COc3ccc(Cl)c(C)c3)cc2)CC1,68% (inactive)
9,Cc1oc2c(C)c3oc(=O)c(CCC(=O)N4CCCCC4)c(C)c3cc2c1C,89% (inactive)
10,COC(=O)c1cc(OC)c(OC)cc1NC(=O)c1ccc2c(c1)CCN2S(C)(=O)=O,37% (active)
11,Cn1c(=O)[nH]c(=O)c2[nH]c(NCCO)nc21,80% (inactive)
12,CCc1cc2c(cc3c(=O)n(CC(=O)NC4CCC(C)CC4)nc(CC)n32)s1 (stereo not drawn),115% (inactive)
13,O=C(CNS(=O)(=O)c1ccc(Cl)cc1)NC1CCCC1,67% (active)
14,COc1ccc(CCNC(=O)CCn2c(=O)c3ccccc3n(Cc3ccc(Cl)cc3)c2=O)cc1OC,119% (inactive)
15,Cc1ccc(CCNC(=O)CCSCc2ccccc2F)cc1,-4% (active)
16,CCc1ccc(OC(=O)c2sc3ncn(Cc4cccc(F)c4)c(=O)c3c2C)cc1,115% (inactive)
17,O=[N+]([O-])c1cc(-c2nc(-c3ccccc3)no2)ccc1N1CCN(c2ccccc2)CC1,77% (inactive)
18,CCS(=O)(=O)N1CCc2cc(C(=O)Nc3cc([N+](=O)[O-])ccc3C)ccc21,40% (active)
19,CCOc1ccc(C2C(=O)N(C3CCCCC3)CC(=O)N2C2CCCC2)cc1OC (stereo not drawn),71% (inactive)
20,CCN(CC)CCN1C(=O)c2ccccc2NC1c1ccccc1F (stereo not drawn),106% (inactive)
21,CC1=C(C(=O)Nc2ccccc2)C(c2cccn2C)n2ncnc2N1 (stereo not drawn),95% (inactive)
22,CCS(=O)(=O)N1CCc2cc(C(=O)Nc3cccc(C(C)=O)c3)ccc21,50% (inactive)
23,CSc1cccc(NS(=O)(=O)c2ccc3[nH]cc(C(=O)N4CCCCCC4)c(=O)c3c2)c1,82% (inactive)
24,CCCC(=O)Nc1nnc(S(=O)(=O)N2CCCCCC2)s1,91% (inactive)
25,Cc1ccccc1OCc1ccc(-c2nc(C#N)c(N3CCCCC3)o2)o1,99% (inactive)
26,Cc1ccc2nc(NC(=O)CSc3nccn3Cc3ccc(Cl)cc3)sc2c1,96% (inactive)

row,SMILES,survival
1,CCCCOc1ccc(C2c3c(oc4ccccc4c3=O)C(=O)N2c2nc(C)c(C(=O)OCC)s2)cc1OC (stereo not drawn),55% (inactive)
2,Cc1ccc(Cn2c(=O)n(-c3cccc(C(F)(F)F)c3)c(=O)c3c(C)c(C)sc32)c(C)c1,97% (inactive)
3,Cc1cc(N2CCCCC2)nc2ccc(NC(=O)/C=C/c3ccccc3Cl)cc12,44% (active)
4,Cc1cc(C)cc(Nc2nc3ccccc3nc2-n2nc(C)cc2C)c1,23% (active)
5,COC(=O)c1c(-c2ccc(Cl)cc2)noc1N1CCN(c2ccc(F)cc2)CC1,83% (inactive)
6,CCOC(=O)C(Cc1c[nH]c2ccccc12)NC(=O)COc1ccc(Cl)c(C)c1 (stereo not drawn),36% (active)
7,Cc1ccc(NC(=O)Cn2c(=O)n(CCCCC(=O)NCc3ccc4c(c3)OCO4)c(=O)c3ccccc32)cc1,72% (inactive)
8,CCn1c(CN2CCCCC2)nc2cc(NC(=O)c3ccc([N+](=O)[O-])cc3)ccc21,90% (inactive)
9,Cc1ccc(NC(=O)Cc2ccc(-n3c(C)nc4cccnc43)cc2)c(Cl)c1,107% (inactive)
10,COc1ccccc1C(=O)Nc1nnc(S(=O)(=O)N(C)c2ccc(Cl)cc2)s1,95% (inactive)
11,CC1Cc2ccccc2N1C(=O)CSc1nnc(-c2ccccc2Cl)o1 (stereo not drawn),49% (active)
12,COc1ccc(C)cc1NC(=O)C1CCN(S(=O)(=O)Cc2ccccc2)CC1,67% (inactive)
13,Cc1ccc[n+](Cc2cnc(C)nc2N)c1,83% (inactive)
14,O=C(CSc1ccc(-c2ccccn2)nn1)Nc1ccc(F)c(F)c1,27% (active)
15,Cc1cccc(C(=O)Nc2cccc(C(=O)OCc3cc(=O)n4nc(C(C)C)sc4n3)c2)c1,113% (inactive)
16,COc1ccc(-c2nc3c(C#N)c[nH]n3c2NC2CCCC2)c(OC)c1,65% (inactive)
17,Cc1ccc(S(=O)(=O)C(CNC(=O)Cc2ccc(Cl)cc2)c2cccs2)cc1 (stereo not drawn),85% (inactive)
18,Cc1cc(C)c2sc(NC(=O)c3ccc(S(=O)(=O)N4CCOCC4)cc3)nc2c1,101% (inactive)
19,CCOc1ccccc1CN1CCc2nc(N3CCN(c4ccccc4F)CC3)ncc2C1,-4% (active)
20,CC1CCN(C(=O)Cn2cc(SCC(=O)Nc3ccccc3)c3ccccc32)CC1,67% (inactive)
21,CCOc1ccc(CNC(=O)c2ccc3oc(=O)n(Cc4ccccc4)c3c2)cc1,79% (inactive)
22,CCN1c2ccccc2-c2nc(SCC(=O)Nc3cc(F)ccc3F)ncc2S1(=O)=O,118% (inactive)
23,COc1ccc(C2C(C(=O)Nc3ccccc3)=C(C)Nc3c(C(=O)Nc4ccccc4)cnn32)cc1 (stereo not drawn),126% (inactive)
24,Cc1cccc(-c2nc3c4ccccc4nc(NCc4ccc(F)cc4)n3n2)c1,84% (inactive)
25,COc1ccc(-n2cc(C(=O)NCc3cccc(OC)c3)c3ccccc3c2=O)cc1,110% (inactive)
26,Cc1nc(-c2cccnc2)sc1CCNS(=O)(=O)c1ccc(F)cc1,75% (inactive)

row,SMILES,survival
1,COc1cc(NC(=O)CSc2nc3nc(C)c(Cc4ccccc4)c(C)n3n2)cc(OC)c1OC,80% (inactive)
2,O=C1[C@@H]2CSC(c3ccc(Cl)cc3)N2C(=O)N1c1ccccc1 (stereo partly drawn),71% (inactive)
3,COc1ccc(CCCc2nnc(SCC(=O)Nc3ccc(OC)cc3)o2)cc1,65% (inactive)
4,COc1ccc2oc(=O)cc(CN3CCN(Cc4ccccc4)CC3)c2c1,83% (inactive)
5,CCCOC(=O)c1cccc(Nc2nc(CCC)cc(=O)[nH]2)c1,10% (active)
6,CCN1CCN(Cc2nc3cc(NC(=O)c4ccccc4[N+](=O)[O-])ccc3n2CC)CC1,78% (inactive)
7,COC(=O)CN1C(=O)C(C)(C)c2cc(S(=O)(=O)Nc3ccc(Br)cc3F)ccc21,90% (inactive)
8,CCCCN(C)S(=O)(=O)c1cc(-c2cc(C)no2)ccc1C,84% (inactive)
9,COC(=O)c1cc2sc(C)cc2n1Cc1ccccc1,95% (inactive)
10,O=C(c1ccc2c(Cl)c3c(nc2c1)CCCC3)N1CCN(c2cccc(Cl)c2)CC1,65% (inactive)
11,Cc1ccc(-c2cn3c(n2)sc2cc(C(=O)NCCC4=CCCCC4)ccc23)cc1,56% (inactive)
12,Cc1ccn2c(Nc3ccccc3C)c(-c3ccncc3)nc2c1,85% (inactive)
13,Cc1ccc2occ(CC(=O)Nc3nnc(C(C)C)s3)c2c1,70% (inactive)
14,CC(=O)c1ccc(N2CCN(S(=O)(=O)c3ccc(-c4cc(C)no4)s3)CC2)cc1,-5% (active)
15,CCOc1ccc(C2CC(c3c(O)n(C4CCCCC4)c(=O)[nH]c3=O)=Nc3ccccc3S2)cc1 (stereo not drawn),47% (inactive)
16,Cc1cc(OCCn2cc(C(=O)c3ccco3)c3ccccc32)ccc1Cl,53% (inactive)
17,COc1ccc(C2=CC(c3ccccc3Cl)n3nc(-c4ccc(C)cc4)nc3N2)cc1 (stereo not drawn),91% (inactive)
18,Cn1ccc2cc(S(=O)(=O)N3CCCN(C(=O)Nc4ccccc4Br)CC3)ccc21,67% (inactive)
19,Cc1cc(C)cc(-n2nnc(-c3nsc(NC(=O)c4ccccc4Cl)n3)c2C)c1,64% (inactive)
20,Cc1nnc(N2CCN(c3cccc(C(F)(F)F)c3)CC2)c2c1nnn2Cc1ccccc1,80% (inactive)
21,Cc1ccc(NC(=O)C2CC(=O)N(c3ccc(OC(C)C)cc3)C2)cc1 (stereo not drawn),82% (inactive)
22,O=C(CC1(c2ccc(Cl)cc2)C(=O)c2ccccc2C1=O)N1CCOCC1,79% (inactive)
23,CCC(=O)N1CCc2cc(Br)cc(S(=O)(=O)NCCc3ccccc3Cl)c21,39% (active)
24,CC(C)(C)NC(=O)c1cccc(NC(=O)c2ccco2)c1,101% (inactive)
25,CC(C)(C)c1nn(-c2ccccc2)c2[nH]c(=O)c(CNc3ccc4c(c3)OCO4)cc12,86% (inactive)
26,Cn1c(C(=O)NCc2ccccc2Cl)cc2sc(Cl)cc21,64% (inactive)

row,SMILES,survival
1,CCCSCCCNC(=O)CN1C(=O)CCn2nc(-c3cn(C)c4ccccc34)cc21,77% (inactive)
2,CCOc1ccccc1CNC(=O)c1ccc2c(c1)nc1n2CCCCC1,87% (inactive)
3,COc1ccc(C)cc1NC(=O)c1nnn(Cc2cccc(Br)c2)c1N,87% (inactive)
4,Fc1cc(Br)ccc1Nc1c2c(nc3nc(-c4cccs4)nn13)CCCC2,8% (active)
5,CCOc1ccc(N(C(=O)c2ccccc2F)S(=O)(=O)c2ccc3c(c2)n(C)c(=O)n3C)cc1,47% (inactive)
6,Cc1ccc(Cl)cc1N1CCN(C(=O)c2nn(C)c3c2CS(=O)(=O)c2ccccc2-3)CC1,58% (active)
7,Cc1cc(NC(=O)c2ccc(F)cc2)ccc1-c1cc2ccccc2oc1=O,75% (inactive)
8,N#C/C(=C\c1ccc(-c2ccc(F)cc2F)o1)c1nc2ccccc2[nH]1,22% (active)
9,COc1ccccc1CNC(=O)C1CCN(S(=O)(=O)c2ccc3[nH]c(=O)ccc3c2)CC1,102% (inactive)
10,CCn1cc(C(=O)N2CCN(c3ccc(F)cc3)CC2)c(=O)c2cc(S(=O)(=O)N(C)C3CCCCC3)ccc21,73% (inactive)
11,CC(=O)N1CCc2cc(Br)cc(S(=O)(=O)CCC(=O)N3CCN(c4ccc(F)cc4)CC3)c21,67% (inactive)
12,Cn1c(-n2cccc2)c(-c2c(-c3ccc(F)cc3)[nH]c3c2c(=O)[nH]c(=O)n3C)c(=O)[nH]c1=O,55% (inactive)
13,CS(=O)(=O)c1ccc2nc(NC(=O)c3ccccc3)sc2c1,81% (inactive)
14,Cn1c(=O)c2c(nc(N3CCOCC3)n2Cc2ccc(Br)cc2)n(C)c1=O,43% (active)
15,CSc1ccc(CCNC(=O)CCn2c(=O)c3cccn3c3cccnc32)cc1,90% (inactive)
16,CC1Cc2ccccc2N1C(=O)CSc1nnc(-c2cccc(Cl)c2)o1 (stereo not drawn),34% (active)
17,COc1ccc(CNC(=O)c2c3c(nc4ccccc24)C(=O)N(C2CCCCC2)C3)c(OC)c1,32% (active)
18,Cc1cc(C)c(S(=O)(=O)NCCc2cc3cc(C)c(C)cc3[nH]c2=O)c(C)c1,63% (inactive)
19,CCOc1ccc(NC(=O)N(Cc2c[nH]c3ccccc23)C2CCCCCC2)cc1,79% (inactive)
20,CCC(=O)N1CCc2cc(Br)cc(S(=O)(=O)N3CCC(C(=O)NC(C)(C)C)CC3)c21,84% (inactive)
21,CCOc1ccc(C(=O)c2cnc3ccc(Cl)cc3c2S(=O)(=O)c2ccc(C)cc2)cc1,80% (inactive)
22,CCCNC(=O)c1ccc2nc(CCc3ccccc3)oc2c1,78% (inactive)
23,CCCS(=O)(=O)N1CCC(N2CCN(Cc3ccc(F)cc3)C(=O)C2=O)CC1,83% (inactive)
24,O=C(CSc1nc(-c2ccccc2)no1)N1CCCCC1,39% (active)
25,Cc1ccc(-n2nc(C(=O)N3CCN(c4cccc(C(F)(F)F)c4)CC3)c3c4ccccc4n(C)c3c2=O)cc1,95% (inactive)

# Source: PubChem BioAssay AID463173 (ICCB-Longwood Screening Facility, Harvard Medical School, 2010)
